{
  "source": "paper PMC4336329",
  "about": "(PLoS ONE, 2015)",
  "note": "The campaign covered roughly 310,000 compounds. About 14,000 (4.5%) showed an effect of 50% or more. Effects have a minus sign here. The entries come from a sample that favours strong results as a whole.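 Note: peak tail current of the secondary pulse compared with the same well before compound.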",
  "data": [
    {"target": "human ether-à-go-go-related gene (hERG) potassium channel (human, UniProt Q12809)", "sequence (Q12809 whole entry, looked up)": "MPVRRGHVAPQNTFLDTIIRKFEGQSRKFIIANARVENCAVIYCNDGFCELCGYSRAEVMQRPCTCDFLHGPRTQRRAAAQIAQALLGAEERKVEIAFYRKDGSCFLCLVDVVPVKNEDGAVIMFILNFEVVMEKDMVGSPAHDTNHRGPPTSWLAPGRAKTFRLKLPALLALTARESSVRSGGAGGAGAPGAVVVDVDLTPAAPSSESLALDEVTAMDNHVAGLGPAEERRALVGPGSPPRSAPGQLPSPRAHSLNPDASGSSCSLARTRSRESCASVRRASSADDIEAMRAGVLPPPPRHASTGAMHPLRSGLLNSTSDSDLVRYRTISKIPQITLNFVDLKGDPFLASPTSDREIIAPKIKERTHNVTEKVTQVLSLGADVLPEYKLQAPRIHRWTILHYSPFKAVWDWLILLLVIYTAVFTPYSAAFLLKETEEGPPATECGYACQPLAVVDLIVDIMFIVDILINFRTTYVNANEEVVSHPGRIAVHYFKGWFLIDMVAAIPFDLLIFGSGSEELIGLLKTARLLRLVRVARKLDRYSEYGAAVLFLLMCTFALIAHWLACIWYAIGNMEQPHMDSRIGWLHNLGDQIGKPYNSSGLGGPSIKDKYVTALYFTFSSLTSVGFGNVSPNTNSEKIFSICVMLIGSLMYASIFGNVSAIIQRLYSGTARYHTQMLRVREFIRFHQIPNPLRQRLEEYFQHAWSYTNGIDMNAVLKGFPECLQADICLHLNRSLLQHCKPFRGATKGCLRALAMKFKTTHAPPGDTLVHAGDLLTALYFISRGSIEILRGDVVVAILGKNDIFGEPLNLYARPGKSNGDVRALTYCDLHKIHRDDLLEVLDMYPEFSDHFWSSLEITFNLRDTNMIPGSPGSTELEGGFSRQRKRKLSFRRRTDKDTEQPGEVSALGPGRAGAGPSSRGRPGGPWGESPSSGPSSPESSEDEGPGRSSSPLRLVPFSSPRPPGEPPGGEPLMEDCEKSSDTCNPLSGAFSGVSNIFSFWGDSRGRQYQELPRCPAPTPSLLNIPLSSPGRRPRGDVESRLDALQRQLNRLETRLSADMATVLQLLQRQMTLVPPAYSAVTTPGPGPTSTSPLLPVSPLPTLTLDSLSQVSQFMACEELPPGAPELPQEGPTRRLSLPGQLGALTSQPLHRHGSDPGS", "assay": "primary screen, population patch clamp on CHO cells stably expressing hERG; higher = less effect of the substance", "units": {"hERG current change (%, negative = inhibition) at 10uM": "%"}, "values": [
      {"smiles": "Oc1ccc(/C=N/Nc2nccnc2Cl)c(O)c1", "hERG current change (%, negative = inhibition) at 10uM": 0.455},
      {"smiles": "OCCN1CCN(c2ncnc3c2c(-c2ccccc2)cn3-c2ccc(Br)cc2)CC1", "hERG current change (%, negative = inhibition) at 10uM": -15.2},
      {"smiles": "Cc1ccc(N2CC(C(=O)N3CCCCC3)CC2=O)cc1C", "note": "(stereo not shown)", "hERG current change (%, negative = inhibition) at 10uM": -21.2},
      {"smiles": "Cc1occc1C(=O)n1nnc2ccccc21", "hERG current change (%, negative = inhibition) at 10uM": -7.48},
      {"smiles": "Cn1c(CNC(=O)c2cccs2)n[nH]c1=S", "hERG current change (%, negative = inhibition) at 10uM": 18.1},
      {"smiles": "Cc1cc2nc3n(c2cc1C)CC1CC(C(=O)NCc2cccc(C(F)(F)F)c2)N(C)C31", "note": "(stereo not shown)", "hERG current change (%, negative = inhibition) at 10uM": -66.7},
      {"smiles": "COc1nc(NCCO)nc(Nc2ccc([N+](=O)[O-])cc2)n1", "hERG current change (%, negative = inhibition) at 10uM": -40.2},
      {"smiles": "CCn1c(SCC(=O)N2CCCc3ccccc32)nc2ccccc2c1=O", "hERG current change (%, negative = inhibition) at 10uM": -18.7},
      {"smiles": "Cc1cccc(CN2CCN(C3CCCC3)C(CCO)C2)n1", "note": "(stereo not shown)", "hERG current change (%, negative = inhibition) at 10uM": 3.1},
      {"smiles": "COc1ccccc1OCCNC(=O)CSC(=S)N1CCCC1", "hERG current change (%, negative = inhibition) at 10uM": -4.17},
      {"smiles": "COc1ccc(C(=O)Nc2ccc(-c3nnn(CC(=O)N4CCN(C(=O)c5ccco5)CC4)n3)cc2)cc1", "hERG current change (%, negative = inhibition) at 10uM": 7.09},
      {"smiles": "CNc1ccc(NC(C)=O)cc1[N+](=O)[O-]", "hERG current change (%, negative = inhibition) at 10uM": 1.68},
      {"smiles": "CC(C)n1c(N2CCN(CC(=O)Nc3ccc4c(c3)OCCO4)CC2)nc2ccccc21", "hERG current change (%, negative = inhibition) at 10uM": -65.4},
      {"smiles": "O=C(CNS(=O)(=O)c1ccccc1)OCC(=O)c1ccc([N+](=O)[O-])cc1", "hERG current change (%, negative = inhibition) at 10uM": -3.22},
      {"smiles": "Cc1ccc(-c2c[n+](CC(=O)Nc3nc(-c4ccccc4)cs3)c3n2CCC3)cc1.[Cl-]", "hERG current change (%, negative = inhibition) at 10uM": -54.9},
      {"smiles": "COC(=O)CN1C(c2ccccc2)=Nc2ccc(Cl)cc2C1c1ccccc1", "note": "(stereo not shown)", "hERG current change (%, negative = inhibition) at 10uM": -66.4},
      {"smiles": "Cc1ccc(-n2c(O)c(C=NC3CCS(=O)(=O)C3)c3ccccc3c2=O)cc1", "note": "(stereo not shown)", "hERG current change (%, negative = inhibition) at 10uM": -3.54},
      {"smiles": "CCN1CCN(c2cc(C)c3cc(NC(=O)c4cccc(OC)c4)ccc3n2)CC1", "hERG current change (%, negative = inhibition) at 10uM": -50.9},
      {"smiles": "C=CCN(CC=C)C(=O)C[n+]1ccc(C(N)=O)cc1.[Cl-]", "hERG current change (%, negative = inhibition) at 10uM": -0.0573},
      {"smiles": "O=C(NCC1CCCO1)C(c1ccco1)N(Cc1ccc(F)cc1)C(=O)CN1C(=O)c2ccccc2S1(=O)=O", "note": "(stereo not shown)", "hERG current change (%, negative = inhibition) at 10uM": -7.48},
      {"smiles": "CCc1nnc(NC(=O)CSc2nc3cc(OC)c(OC)cc3cc2C)s1", "hERG current change (%, negative = inhibition) at 10uM": 5.07},
      {"smiles": "COc1cc(CNCCO)cc(Br)c1OCc1ccccc1Cl.Cl", "hERG current change (%, negative = inhibition) at 10uM": -3.45},
      {"smiles": "COc1ccccc1CNS(=O)(=O)c1cc(C)ccc1OC", "hERG current change (%, negative = inhibition) at 10uM": 9.32},
      {"smiles": "CCOC(CNC(=O)c1cccn2c(=O)c3c(C)c(C)sc3nc12)OCC", "hERG current change (%, negative = inhibition) at 10uM": -12.5},
      {"smiles": "O=C(c1cccc(F)c1)N1CCN(S(=O)(=O)c2ccccc2)CC1", "hERG current change (%, negative = inhibition) at 10uM": 0.349},
      {"smiles": "COc1ccc(C(=O)Nc2c(N)nc(SCC(=O)N3CCCCCC3)[nH]c2=O)cc1OC", "hERG current change (%, negative = inhibition) at 10uM": 0.918},
      {"smiles": "Cc1ccc(NC(=O)CN2CCN(CCN=CC3=C(O)CC(c4ccc(C)cc4)CC3=O)CC2)cc1", "note": "(stereo not shown)", "hERG current change (%, negative = inhibition) at 10uM": -45.3},
      {"smiles": "Cc1ccc(/C=C2\\SC(N3CCCC3)=NC2=O)cc1", "hERG current change (%, negative = inhibition) at 10uM": -22.4},
      {"smiles": "COc1cc2c(cc1OC)CN(CC(=O)NC(=O)NC1CCCCC1)CC2", "hERG current change (%, negative = inhibition) at 10uM": 3.28},
      {"smiles": "COC(=O)c1sccc1NC(=O)c1cc(C)on1", "hERG current change (%, negative = inhibition) at 10uM": 4.01},
      {"smiles": "COCCN1CCN(Cc2cn(C)nc2-c2cccc(Cl)c2)CC1", "hERG current change (%, negative = inhibition) at 10uM": -15.7},
      {"smiles": "CCN(CC)S(=O)(=O)c1ccc(C)c(NC(=O)CNc2cccc(S(=O)(=O)N3CCOCC3)c2)c1", "hERG current change (%, negative = inhibition) at 10uM": -17.7},
      {"smiles": "COc1ccc(CN2C3CCCC2CC(NC(=O)Nc2ccccc2C)C3)cc1", "note": "(stereo not shown)", "hERG current change (%, negative = inhibition) at 10uM": -59},
      {"smiles": "Cc1ccccc1OCC(=O)N/N=C/c1cccc(Oc2ccc([N+](=O)[O-])cc2[N+](=O)[O-])c1", "hERG current change (%, negative = inhibition) at 10uM": 5.59},
      {"smiles": "CCN(CC)CCCN(Cc1cc2cc3c(cc2[nH]c1=O)OCO3)C(=O)Nc1ccccc1OC", "hERG current change (%, negative = inhibition) at 10uM": -10.6},
      {"smiles": "CCOC(=O)c1c(C)nn(-c2ccc(NC(=O)c3cccs3)cc2)c1C", "hERG current change (%, negative = inhibition) at 10uM": 16.8},
      {"smiles": "Cc1ccc2oc(C(=O)N3CCC(N4CCSCC4)CC3)c(C)c2c1", "hERG current change (%, negative = inhibition) at 10uM": -30.6},
      {"smiles": "CSc1cccc(NC(=O)c2ccccn2)c1", "hERG current change (%, negative = inhibition) at 10uM": 7.57},
      {"smiles": "CC(=O)N1CC2(C)CN(C(C)=O)CC(C)(C1)C2", "hERG current change (%, negative = inhibition) at 10uM": 23.8},
      {"smiles": "CCn1c(=N)c(S(=O)(=O)c2ccc(F)cc2)cc2c(=O)n3ccccc3nc21", "hERG current change (%, negative = inhibition) at 10uM": -10.5},
      {"smiles": "Cc1cccc(N2C(=O)NC(=O)/C(=C\\c3cc(C)n(-c4sc5c(c4C#N)CCCC5)c3C)C2=O)c1C", "hERG current change (%, negative = inhibition) at 10uM": 4.35},
      {"smiles": "Cc1ccc(SC[C@H](C)CN2CC[C@H](NC(=O)OCc3ccccc3)CCC2=O)cc1", "hERG current change (%, negative = inhibition) at 10uM": -41.6},
      {"smiles": "COc1cccc2cc(C(=O)NCCc3ccccc3)oc12", "hERG current change (%, negative = inhibition) at 10uM": -20.1},
      {"smiles": "CCOC(=O)C1(CC2CC2)CCN(Cc2cnc(-c3ccccc3C)nc2)CC1", "hERG current change (%, negative = inhibition) at 10uM": -10.4},
      {"smiles": "CC1CCN(C(=O)CSc2nnc(-c3ccc(S(=O)(=O)N4CCOCC4)cc3)n2C)CC1", "hERG current change (%, negative = inhibition) at 10uM": -4.38},
      {"smiles": "CCN1CCN(CC(=O)Nc2cc(F)ccc2C)CC1", "hERG current change (%, negative = inhibition) at 10uM": -46.2},
      {"smiles": "COc1ccc(S(=O)(=O)N2CCCC(C(=O)NCc3ccccc3)C2)cc1", "note": "(stereo not shown)", "hERG current change (%, negative = inhibition) at 10uM": 23.7},
      {"smiles": "Cn1cc(CN2CCC(C(O)c3cccs3)CC2)c(-c2cccc(Cl)c2)n1", "note": "(stereo not shown)", "hERG current change (%, negative = inhibition) at 10uM": -57},
      {"smiles": "O=C(NCCc1ccc(Cl)cc1)C1CCCN1C(=O)Nc1ccccc1", "note": "(stereo not shown)", "hERG current change (%, negative = inhibition) at 10uM": -11.5},
      {"smiles": "Cc1cc(C)c2c(n1)nn1c(C)c(CCC(=O)NCc3ccco3)c(C)nc21", "hERG current change (%, negative = inhibition) at 10uM": -12.1},
      {"smiles": "Cc1onc(-c2c(F)cccc2Cl)c1C(=O)OCC(=O)NCc1ccco1", "hERG current change (%, negative = inhibition) at 10uM": 5.77},
      {"smiles": "OCC1(CCc2ccccc2)CCN(Cc2cc(F)ccc2-n2cccn2)CC1", "hERG current change (%, negative = inhibition) at 10uM": -78.1},
      {"smiles": "Cc1cccc(NC(=O)CSCC(=O)N=c2sccn2C)c1", "hERG current change (%, negative = inhibition) at 10uM": -20.2},
      {"smiles": "Cc1cc(C)cc(-n2nnc(C(=O)NCc3ccco3)c2N)c1", "hERG current change (%, negative = inhibition) at 10uM": -29.8},
      {"smiles": "COc1ccc2[nH]c(=O)c(CN(C(C)=O)c3ccc(C)cc3C)cc2c1", "hERG current change (%, negative = inhibition) at 10uM": 1.02},
      {"smiles": "COc1ccc(CC(=O)OCCN(C)C)cc1.Cl", "hERG current change (%, negative = inhibition) at 10uM": 11.8},
      {"smiles": "COc1ccc(NC(=O)CSc2c(C)n[nH]c2C)cc1", "hERG current change (%, negative = inhibition) at 10uM": -7.52},
      {"smiles": "CCN1CCN(c2ccc(S(=O)(=O)N3CCCCC3)cc2NC(=O)COc2ccc(F)cc2Cl)CC1", "hERG current change (%, negative = inhibition) at 10uM": -65.1},
      {"smiles": "CC1(C)CC(=O)c2cc(OCC(=O)NCCCN3CCN(c4ccc(F)cc4)CC3)ccc2O1", "hERG current change (%, negative = inhibition) at 10uM": -72.9},
      {"smiles": "CC(Nc1nc(N2CCN(S(C)(=O)=O)CC2)nc2ccccc12)c1ccccc1", "note": "(stereo not shown)", "hERG current change (%, negative = inhibition) at 10uM": -60.9},
      {"smiles": "OCC1(CCOc2ccccc2)CCN(Cc2ccncc2)CC1", "hERG current change (%, negative = inhibition) at 10uM": -41.5}
    ]}
  ]
}
